PAX8 reporter – inhibitors of PAX8-driven TPO luciferase reporter, primary screen, RMG-I cells, single concentration; SteadyGlo, 24 h; inhibition, % at 12.6 µM; actives 1.2% (n = 360,000); AID 652154, 2013;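 active = mean replicate inhibition at least 60% with every replicate also reaching 60%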;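 note: luciferase light reporting Pax8 driven TPO promoter activity; plate controls were median of neutral control wells for no effect and mitoxantrone controls for full effect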
miR122 inh – miR-122 Renilla sensor signal increase in Huh7, primary screen, miR-122 inhibitor project, cell-based, single point, plate reader | Huh7 miR-122 Renilla luciferase sensor, 48 h; neutral wells = 0, positive control = 100 | activation (reporter increase), % at 12.5 µM | actives 0.3% (n = 340,000) | AID 602342, 2012;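 active = mean replicate activation score at least 90 and every replicate individually at or above 90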;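 note: higher luciferase means less miR-122 activity so hits act as miR-122 inhibitors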
EWS-Fli block – EWS/Fli-driven NR0B1 reporter inhibitors, primary screen, A673 cells, NR0B1 luciferase, luminescence, MLPCN library. viability-normalised. inhibition, % at 12.6 µM. actives 0.67% (n = 350,000);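 active = mean inhibition of at least 50% after viability correction, with every replicate also passing that limit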;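 note: firefly luciferase signal divided by Alamar Blue viability fluorescence both relative to DMSO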
INS-1E GSIS act – GLuc luminescence reporter in INS-1E cells, primary screen for activators of glucose-dependent secretion of insulin; INS-1E GLuc reporter insulin secretion, 2-3 h; actives 0.61% (n = 370,000); activation, % at 16.6 µM; AID 743287, 2014;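 active = lowest replicate activation of at least 40%, so every replicate reaches that level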;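 note: 0% = median of neutral control wells and 100% = median of IBMX positive control wells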
Env fusion inh – inhibitors of HIV-1 Env-driven cell-cell fusion, primary screen, HeLa-JRFL effector, CEM21 target cells, luciferase. inhibition, % at 12.3 µM. actives 1.1% (n = 360,000). AID 651610, 2012;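 active = mean replicate inhibition score of at least 50 and every replicate individually at or above 50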;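 note: 0% = plate neutral controls and 100% = maraviroc near 300 nM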
C2C12 statin – suppressors of statin myotoxicity in C2C12 myotubes, primary screen, cell-based, single point, plate reader; C2C12 myotubes + simvastatin, ATP luminescence, 48 h; scaled: DMSO 0, geranylgeraniol control 100; rescue of ATP level, % at 7.49 µM; actives 0.78% (n = 330,000);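 active = mean ATP rescue above about 67%, or every replicate alone reaching that limit, limit read from the data, passing the limit was not always enough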;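 note: myotubes were challenged with 10 µM simvastatin during compound exposure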
* marks the source's active call; other numbers are inactive results; ? = inconclusive; nt = not tested or not shown; [ ] = another dose, or the depositor's remark. Only some compounds are listed: those with a hit (about 3.1% of all), similar ones and a draw of the others.

SMILES	PAX8 reporter	miR122 inh	EWS-Fli block	INS-1E GSIS act	Env fusion inh	C2C12 statin
CCn1cc(S(=O)(=O)CC(=O)Nc2ccc(C)cc2)c2ccccc21	-7	98*	nt	nt	-31	3
COc1cccc(-c2nnc3sc(C4CCCCC4)nn23)c1	nt	9	nt	nt	123*	nt
C[C@@H]1CCCCO[C@@H](CN(C)Cc2ccc(C(F)(F)F)cc2)[C@H](C)CN([C@H](C)CO)C(=O)c2cc(NC(=O)c3ccncc3)ccc2O1	35	-3[16.7 µM]	12	-27	24[16.7 µM]	28
COCC#Cc1cnc2c(c1)C(=O)N([C@H](C)CO)C[C@H](C)[C@@H](CN(C)C(=O)c1ccc3c(c1)OCO3)O2	nt	-3[16.7 µM]	-11	19	9[16.7 µM]	13
CCOc1cc(/C=C2\CN(C)C/C(=C\c3ccc(O)c(OCC)c3)C2=O)ccc1O	5	nt	53*	-18	-310	16
O=C(Cn1c(=O)n(Cc2ccco2)c(=O)c2ccccc21)Nc1cccc(Cl)c1	9	4	4	-25	95*	1
O=C(C[C@H]1C=C[C@@H](NC(=O)CC2CC2)[C@@H](CO)O1)NCc1ccccc1	nt	nt	-5	12	nt	nt
CC(=O)Nc1cccc(-c2ccnc3c2CC(C)(C(=O)Nc2cccc(Oc4ccccc4)c2)O3)c1 (configuration not stated)	64*	22	20	-1	-49	-11
CN(C)c1cc[n+](CC(=O)c2ccc(-c3ccccc3)cc2)cc1	98*	nt	37	-42	64*	nt
Cc1cc(Nc2cc(Cl)nc(Sc3ccc(NC(=O)C4CC4)cc3)n2)n[nH]1	75*	nt	39	-21	-33	-9
COc1ccc(OC)c(NS(=O)(=O)c2ccc(N3CCCC3=O)cc2)c1	nt	120*	nt	8	nt	nt
C=CCCN([C@@H](C)C(=O)OC)S(=O)(=O)c1ccccc1Br	-2	1	-6	-3	7	-8
O=[N+]([O-])c1ccc(/C=N/Nc2ncccc2[N+](=O)[O-])s1	-3	nt	-66	6	-22	nt
CC(=O)N(C)C[C@@H]1Oc2cc(C#Cc3ccccn3)ccc2S(=O)(=O)N([C@@H](C)CO)C[C@@H]1C	nt	-4[16.7 µM]	0	-1	-16[16.7 µM]	9
C[C@@H]1CN([C@H](C)CO)C(=O)Cc2cc(NC(=O)NC3CCCCC3)ccc2O[C@@H]1CN(C)Cc1ccc(C(=O)Nc2ccccc2N)cc1	16	nt	-14	11	nt	nt
COc1cc(-c2nnc3sc(C4CCCCC4)nn23)cc(OC)c1OC	nt	-32	nt	nt	nt	nt
COc1ccc(S(=O)(=O)N(C)C[C@@H]2Oc3ccc(NC(=O)Cc4cn(C)c5ccccc45)cc3CC(=O)N([C@@H](C)CO)C[C@H]2C)cc1	nt	-7[16.7 µM]	0	5	-17[16.7 µM]	7
O=C(Cc1ccccc1)N1CC[C@@H]2[C@H]1c1cc(-c3cccc(F)c3)ccc1N[C@@H]2CO	68*	-6[16.7 µM]	16	5	nt	4
O=C(CN(Cc1ccccc1C(F)(F)F)C(=O)CNC(=O)c1ccco1)NC1CCCC1	4	1	nt	nt	-58	113*
COc1ccc(S(=O)(=O)Nc2cc(C)ccc2OC)cc1C	nt	114*	nt	nt	nt	10
C[C@H](CO)N1C[C@H](C)[C@H](CN(C)C(=O)c2ccccc2)OCCCC[C@H](C)Oc2ccc(NC(=O)Nc3ccc4c(c3)OCO4)cc2C1=O	12	3[16.7 µM]	6	-9	61*[16.7 µM]	nt
COc1ccc(NC(=S)NCc2ccc3c(c2)OCO3)cc1	-13	2	65*	-7	9	-24
COC(=O)c1ccccc1NC(=O)C1COc2ccccc2O1 (configuration not stated)	nt	-1	nt	nt	nt	-1
C[C@H](O)C#Cc1cnc2c(c1)C(=O)N([C@H](C)CO)C[C@@H](C)[C@H](CN(C)Cc1ccc(-c3ccccc3)cc1)O2	-6	-2[16.7 µM]	-9	10	-12[16.7 µM]	0
C[C@H]1CN([C@@H](C)CO)C(=O)Cc2cc(NC(=O)CCCCCC(=O)Nc3ccccc3N)ccc2O[C@H]1CN(C)CC1CCCCC1	21	6[16.7 µM]	60*	7	-17[16.7 µM]	147*
SMILES	PAX8 reporter	miR122 inh	EWS-Fli block	INS-1E GSIS act	Env fusion inh	C2C12 statin
CCCNC(=O)N1CC2(CCN(C(=O)c3cccnc3)CC2)c2c([nH]c3cc(OC)ccc23)[C@H]1CO	nt	nt	-15	7	-6[16.7 µM]	nt
O=C1c2cccnc2C(Nc2ccccc2)N1Cc1ccco1 (configuration not stated)	-10	1	nt	nt	2	2
COc1ccc(NS(=O)(=O)c2ccc(N3CCCC3)c(N)c2)cc1	-6	2	0	-8	27	-20
CCCc1nnc2c(N(C)S(=O)(=O)c3ccc(C)cc3)nc3ccccc3n12	16	nt	-4	68*	15	nt
O=[N+]([O-])c1cccc(COc2ccccc2CN2CCOCC2)c1	9	4	5	-2	56*	-4
COc1ccc([Si](C)(C)[C@@H]2[C@@H](CCO)O[C@]3(C(=O)N(Cc4ccc(NC(C)=O)cc4)c4ccccc43)[C@H]2C)cc1	107*	nt	7	nt	?	nt
O=C(C[C@@H]1C=C[C@@H](NC(=O)c2ccncc2)[C@@H](CO)O1)Nc1ccc(-c2ccccc2)cc1	nt	nt	nt	5	nt	nt
Cc1cccc2c(CC(=O)Nc3ccccc3)noc12	64*	-6	-5	5	13	nt
C=CCn1c(SC(C)C(=O)NCc2ccc3c(c2)OCO3)nc2scc(-c3ccccc3)c2c1=O (configuration not stated)	nt	7	nt	-34	119*	6
C[C@@H]1CCCCO[C@@H](CN(C)C(=O)Nc2ccc(F)cc2)[C@@H](C)CN([C@H](C)CO)C(=O)c2cc(NS(=O)(=O)c3ccc(F)cc3)ccc2O1	-7	9[16.7 µM]	-7	-20	11[16.7 µM]	nt
Cc1nc2ccc(S(=O)(=O)NCC(=O)N3CCCC(C)C3)cc2s1 (configuration not stated)	nt	1	nt	nt	nt	106*
COc1ccc(C(=O)OCC(=O)c2c(N)n(C)c(=O)n(C)c2=O)c(OC)c1OC	-5	12	2	45*	3	-23

From PubChem
